Measured values published in PubChem BioAssay (Tox21).
Inconclusive results are not listed. Entries that show only a call come without a potency. Activity calls are given as the source filed them. Calls come from the whole dose curve; as a rule, active = well fitted curve in the direction sought with a large enough effect in the repeat runs; inconclusive = weak or mixed curves; inactive = no such curve, though single readings can be large; an effect the other way counts as inactive or inconclusive.

Experiments:
[1] = target: Cytochrome P450 2C19 (Homo sapiens) (UniProt P33261); test: Cytochrome P450 Family 2 Subfamily C Member 19 (CYP2C19) small molecule antagonists: luciferase reporter qHTS assay (AID 1671197); note: nearly all actives have a fitted effect of over 65% in size; note: potency is the fitted concentration of half-maximal effect
Chain of Cytochrome P450 2C19 (Homo sapiens) (P33261 whole entry, looked up): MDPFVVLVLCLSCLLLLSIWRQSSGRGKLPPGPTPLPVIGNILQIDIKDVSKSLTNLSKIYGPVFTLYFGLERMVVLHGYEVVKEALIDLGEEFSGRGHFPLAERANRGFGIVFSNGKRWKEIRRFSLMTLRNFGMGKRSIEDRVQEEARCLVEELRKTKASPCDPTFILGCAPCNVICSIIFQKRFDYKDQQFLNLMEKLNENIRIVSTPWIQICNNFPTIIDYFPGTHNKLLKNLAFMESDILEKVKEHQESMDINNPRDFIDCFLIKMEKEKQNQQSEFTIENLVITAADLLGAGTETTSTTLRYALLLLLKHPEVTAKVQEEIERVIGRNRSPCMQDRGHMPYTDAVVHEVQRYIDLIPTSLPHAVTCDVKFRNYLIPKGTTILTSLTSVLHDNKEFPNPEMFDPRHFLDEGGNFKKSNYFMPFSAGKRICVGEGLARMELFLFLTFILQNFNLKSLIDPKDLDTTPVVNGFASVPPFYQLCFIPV
How it was run: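 CYP2C19 P450-Glo, 1536-well qHTS. Cpd + enzyme/proluciferin substrate 10 min RT; + NADPH regen, 37C 1 h; stop with luciferin detection reagent, 20 min RT, luminescence (RLU). Pos ctrl ketoconazole.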

[2] = target: Cytochrome P450 1A2 (Homo sapiens) (UniProt P05177); test: Cytochrome P450 Family 1 Subfamily A Member 2 (CYP1A2) small molecule antagonists: luciferase reporter qHTS assay (AID 1671199); note: nearly all actives have a fitted effect of over 50% in size; note: potency is the fitted concentration of half-maximal effect
Chain of Cytochrome P450 1A2 (Homo sapiens) (P05177 whole entry, looked up): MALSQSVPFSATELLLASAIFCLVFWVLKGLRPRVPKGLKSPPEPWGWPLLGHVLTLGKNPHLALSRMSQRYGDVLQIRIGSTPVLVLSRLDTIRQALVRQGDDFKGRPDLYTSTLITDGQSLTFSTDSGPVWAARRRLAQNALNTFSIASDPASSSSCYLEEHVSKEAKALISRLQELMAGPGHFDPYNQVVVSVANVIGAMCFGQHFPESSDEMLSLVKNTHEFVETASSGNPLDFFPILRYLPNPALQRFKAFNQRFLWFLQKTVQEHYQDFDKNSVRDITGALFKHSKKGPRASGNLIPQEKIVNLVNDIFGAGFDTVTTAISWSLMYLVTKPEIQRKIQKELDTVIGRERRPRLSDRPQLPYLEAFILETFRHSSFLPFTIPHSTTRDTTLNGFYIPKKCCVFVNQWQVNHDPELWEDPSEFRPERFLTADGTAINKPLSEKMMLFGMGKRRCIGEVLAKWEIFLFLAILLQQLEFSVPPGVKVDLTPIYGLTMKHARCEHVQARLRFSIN
How it was run: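 Read-out is luminescence from luciferin detection reagent (20 min) proportional to CYP1A2 activity; compounds in DMSO preincubated 10 min with enzyme and proluciferin substrate, then NADPH regeneration solution, 1 h, room temperature.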

[3] = target: Voltage-gated inwardly rectifying potassium channel KCNH2 (Homo sapiens) (UniProt Q12809); test: Human Ether-a-go-go-Related Gene (hERG) channel small molecule antagonists: fluorescence cell-based qHTS assay (AID 1671200); note: nearly all actives have a fitted effect of over 50% in size; note: potency is the fitted concentration of half-maximal effect
Chain of Voltage-gated inwardly rectifying potassium channel KCNH2 (Homo sapiens) (Q12809 whole entry, looked up): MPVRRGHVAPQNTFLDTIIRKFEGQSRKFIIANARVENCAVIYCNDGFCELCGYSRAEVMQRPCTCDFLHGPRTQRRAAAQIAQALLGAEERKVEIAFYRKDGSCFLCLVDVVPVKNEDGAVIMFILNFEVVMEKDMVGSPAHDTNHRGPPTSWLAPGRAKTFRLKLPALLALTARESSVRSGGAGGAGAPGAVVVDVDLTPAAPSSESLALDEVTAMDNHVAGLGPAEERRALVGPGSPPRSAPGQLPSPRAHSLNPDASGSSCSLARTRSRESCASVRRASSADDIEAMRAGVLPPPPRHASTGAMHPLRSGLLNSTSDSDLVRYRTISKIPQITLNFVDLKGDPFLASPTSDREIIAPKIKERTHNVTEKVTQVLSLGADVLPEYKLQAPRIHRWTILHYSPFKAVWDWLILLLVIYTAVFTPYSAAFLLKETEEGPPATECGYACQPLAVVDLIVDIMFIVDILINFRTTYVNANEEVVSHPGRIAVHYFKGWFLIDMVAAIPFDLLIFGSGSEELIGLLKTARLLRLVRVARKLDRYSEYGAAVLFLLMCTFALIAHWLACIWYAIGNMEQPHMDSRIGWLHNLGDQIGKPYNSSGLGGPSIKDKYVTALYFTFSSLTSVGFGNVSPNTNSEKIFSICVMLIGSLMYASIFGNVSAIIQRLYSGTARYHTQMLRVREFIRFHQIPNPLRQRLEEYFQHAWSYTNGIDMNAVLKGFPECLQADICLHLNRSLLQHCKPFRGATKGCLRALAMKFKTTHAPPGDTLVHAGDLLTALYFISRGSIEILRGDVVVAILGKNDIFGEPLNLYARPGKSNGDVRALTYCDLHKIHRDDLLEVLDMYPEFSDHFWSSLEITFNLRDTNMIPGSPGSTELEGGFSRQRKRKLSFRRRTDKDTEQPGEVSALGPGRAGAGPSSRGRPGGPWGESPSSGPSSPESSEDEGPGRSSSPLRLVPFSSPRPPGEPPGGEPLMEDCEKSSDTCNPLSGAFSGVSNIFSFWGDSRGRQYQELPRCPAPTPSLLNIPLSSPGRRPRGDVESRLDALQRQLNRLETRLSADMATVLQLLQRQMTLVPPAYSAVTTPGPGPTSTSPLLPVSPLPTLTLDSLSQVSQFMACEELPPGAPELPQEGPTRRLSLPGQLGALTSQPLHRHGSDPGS
How it was run: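 In this thallium-flux screen, overnight-cultured U2OS cells bearing the channel are dye-loaded in darkness for an hour, rested 10 min at room temperature, and then monitored kinetically at 480/540 nm for two minutes post-stimulus.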

[4] = target: Cytochrome P450 3A4 (Homo sapiens) (UniProt P08684); test: Cytochrome P450 Family 3 Subfamily A Member 4 (CYP3A4) small molecule antagonists: luciferase reporter qHTS assay (AID 1671201); note: series mostly up to about 120 µM; nearly all actives have a fitted effect of over 50% in size
Chain of Cytochrome P450 3A4 (Homo sapiens) (P08684 whole entry, looked up): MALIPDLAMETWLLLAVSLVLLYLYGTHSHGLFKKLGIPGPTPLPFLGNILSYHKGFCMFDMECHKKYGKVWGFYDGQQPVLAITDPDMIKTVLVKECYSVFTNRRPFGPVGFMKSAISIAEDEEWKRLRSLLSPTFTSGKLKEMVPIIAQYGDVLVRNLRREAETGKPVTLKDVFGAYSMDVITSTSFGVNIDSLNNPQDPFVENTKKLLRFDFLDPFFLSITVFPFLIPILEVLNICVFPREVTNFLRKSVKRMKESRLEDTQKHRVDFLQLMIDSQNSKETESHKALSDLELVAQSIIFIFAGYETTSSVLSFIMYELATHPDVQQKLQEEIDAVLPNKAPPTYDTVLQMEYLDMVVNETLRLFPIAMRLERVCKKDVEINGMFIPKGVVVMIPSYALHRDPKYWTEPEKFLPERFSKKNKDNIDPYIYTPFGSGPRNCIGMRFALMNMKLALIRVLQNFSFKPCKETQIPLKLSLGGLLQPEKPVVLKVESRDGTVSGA
How it was run: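 CYP3A4 activity was followed with a P450-Glo proluciferin substrate. Test compounds in DMSO were preincubated 10 min; NADPH regeneration then ran 1 h, and light output was read 20 min after detection reagent.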

[5] = target: Cytochrome P450 2C9 (Homo sapiens) (UniProt P11712); test: Cytochrome P450 Family 2 Subfamily C Member 9 (CYP2C9) small molecule antagonists: luciferase reporter qHTS assay (AID 1671198); note: potency is the fitted concentration of half-maximal effect; nearly all actives have a fitted effect of over 50% in size
Chain of Cytochrome P450 2C9 (Homo sapiens) (P11712 whole entry, looked up): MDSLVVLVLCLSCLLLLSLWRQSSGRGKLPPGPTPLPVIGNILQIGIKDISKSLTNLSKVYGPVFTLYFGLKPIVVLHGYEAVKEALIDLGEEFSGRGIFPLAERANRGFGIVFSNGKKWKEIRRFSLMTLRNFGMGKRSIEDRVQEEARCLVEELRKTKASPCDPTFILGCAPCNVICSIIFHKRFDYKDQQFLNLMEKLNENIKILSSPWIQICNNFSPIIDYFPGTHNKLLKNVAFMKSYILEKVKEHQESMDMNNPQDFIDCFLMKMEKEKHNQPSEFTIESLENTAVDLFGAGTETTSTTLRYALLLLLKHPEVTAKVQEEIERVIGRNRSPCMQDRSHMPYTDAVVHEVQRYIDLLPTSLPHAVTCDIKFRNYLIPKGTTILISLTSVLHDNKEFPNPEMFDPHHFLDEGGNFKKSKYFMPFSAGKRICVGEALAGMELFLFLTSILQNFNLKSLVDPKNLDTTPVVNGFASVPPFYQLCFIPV
How it was run: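 P450-Glo proluciferin substrate with CYP2C9 enzyme; 10 min RT preincubation, then NADPH regeneration 1 h at 37C; luciferin detection reagent 20 min RT, luminescence in relative luminescence units.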

| Compound | Potency [1] | Potency [2] | Potency [3] | Potency [4] | Potency [5] |
| --- | --- | --- | --- | --- | --- |
| CN1CCC[C@@H]1c1cccnc1 | inactive | inactive | inactive | – | – |
| CC(C)CCCC(C)CCO (centres undefined) | inactive | inactive | inactive | inactive | – |
| CCCCOC(=O)/C=C\C(=O)OCCCC | 3.28 µM (active) | 7.34 µM (active) | inactive | – | – |
| CC(C)(C)c1cc(CO)cc(C(C)(C)C)c1O | – | inactive | inactive | – | 32.3 µM (active) |
| ClC(Cl)(Cl)c1ccc(C(Cl)(Cl)Cl)cc1 | – | 4.98 µM (active) | 6.85 µM (active) | – | 39.5 µM (active) |
| c1ccc(OCc2ccc(CCCN3CCOCC3)cc2)cc1 | – | inactive | 12 µM (active) | – | 38.9 µM (active) |
| O=C(c1ccccc1)c1ccc2n1CCC2C(=O)O (centres undefined) | inactive | – | inactive | inactive | – |
| CCOc1ccc(NC(=O)CC(C)=O)cc1 | 56.4 µM (active) | 31.7 µM (active) | inactive | inactive | – |
| O=C(O)C(c1ccc(Cl)cc1)c1ccc(Cl)cc1 | – | inactive | inactive | – | 15.9 µM (active) |
| CC(=O)N(CC(=O)N(C)C)c1ccccc1 | inactive | inactive | inactive | inactive | – |
| O=C(O)/C=C/c1cnc[nH]1 | 79.8 µM (active) | – | inactive | inactive | – |
| Oc1ccc(C(O)CNCCCCCCNCC(O)c2ccc(O)c(O)c2)cc1O (centres undefined) | inactive | – | inactive | inactive | – |
| CCCCOC(=O)c1ccccc1C(=O)OCC(CC)CCCC (centres undefined) | – | 12.6 µM (active) | inactive | – | 12.6 µM (active) |
| O=S(=O)(O)c1ccc(O)c2ncccc12 | inactive | inactive | inactive | inactive | – |
| CCN(CC)C(C)CN1c2ccccc2Sc2ccccc21 (centres undefined) | 34.7 µM (active) | 7.76 µM (active) | – | inactive | – |
